# In the library only some 1.6% were active in any assay of this set; here they are far more common.
# KCNQ2 inh: blocks the rat KCNQ2 potassium channel; CHO-K1 KCNQ2, FluxOR thallium flux, 20 min; hits give low values; B-score at 10 µM; 310,000 tested, 1.1% active;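 active = fluorescence ratio B-score at most minus 3 library SDs, with starting brightness B-score within 2 library SDs, cut at about -5.5 in these data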
# Target sequence (O88943 whole entry, looked up): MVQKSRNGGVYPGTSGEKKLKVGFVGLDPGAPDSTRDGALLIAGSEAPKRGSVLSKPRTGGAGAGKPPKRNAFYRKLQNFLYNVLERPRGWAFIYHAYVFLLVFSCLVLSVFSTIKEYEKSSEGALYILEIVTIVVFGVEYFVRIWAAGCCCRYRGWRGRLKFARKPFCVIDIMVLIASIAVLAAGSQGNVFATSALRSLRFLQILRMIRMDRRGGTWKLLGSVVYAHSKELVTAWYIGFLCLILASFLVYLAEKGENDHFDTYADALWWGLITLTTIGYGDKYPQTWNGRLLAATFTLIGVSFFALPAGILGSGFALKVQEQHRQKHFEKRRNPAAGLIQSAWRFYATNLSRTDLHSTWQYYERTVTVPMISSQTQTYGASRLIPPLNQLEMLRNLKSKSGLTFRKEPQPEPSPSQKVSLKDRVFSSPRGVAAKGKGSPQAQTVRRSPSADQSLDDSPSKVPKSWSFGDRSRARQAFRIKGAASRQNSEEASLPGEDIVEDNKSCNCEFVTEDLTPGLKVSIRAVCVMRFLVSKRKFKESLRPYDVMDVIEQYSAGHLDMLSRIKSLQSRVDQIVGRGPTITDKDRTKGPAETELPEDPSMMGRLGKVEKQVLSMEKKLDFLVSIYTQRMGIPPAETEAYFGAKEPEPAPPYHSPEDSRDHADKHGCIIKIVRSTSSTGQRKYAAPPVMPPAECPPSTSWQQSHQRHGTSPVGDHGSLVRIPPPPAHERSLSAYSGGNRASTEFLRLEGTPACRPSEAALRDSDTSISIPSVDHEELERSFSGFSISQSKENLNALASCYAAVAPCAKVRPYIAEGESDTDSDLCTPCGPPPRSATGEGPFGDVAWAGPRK
# KCNQ2 enhance: potentiators of rat KCNQ2 potassium channel; O88943; CHO-K1 KCNQ2, FluxOR thallium flux fluorescence; hits give high values; B-score at 10 µM; 310,000 tested, 0.54% active;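 active = fluorescence ratio B-score at least 3 SD of library B-scores, with initial fluorescence B-score within 3 of them, cut at about 5.3 in these data; same plate scores as AID 2156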;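 also: B-score of peak minus minimum over baseline fluorescence ratio after K+ and Tl+ stimulus; positive B-score means potentiation of KCNQ2 with more thallium influx and brighter signal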
# * = called active by the depositor; i = inactive; / = not tested or not shown.
SMILES,KCNQ2 inh,KCNQ2 enhance
COc1ccc(C2(CNC(=O)c3ccccc3)CCCC2)cc1OC,i,/
CC(Sc1ccccc1)C(=O)N/N=C/c1ccccc1 (stereo not drawn),i,/
CC(NCC(O)COCCC12CC3CC(CC(C3)C1)C2)c1ccccc1 (stereo not drawn),-7.7*,-7.7
Cc1noc(C)c1C(=O)OCC(=O)c1c[nH]c2ccccc12,i,/
CC1CCC(C(C)C)C(OC(=O)C[n+]2cc(-c3ccc(Cl)cc3)n3c2CCC3)C1 (stereo not drawn),i,0.19
Cc1ccc(C(=O)OCC(=O)c2c[nH]c3ccccc23)cc1,i,0.98
COc1ccc(NC(=O)c2ccc(Br)o2)cc1,i,0.29
CCOCCCNS(=O)(=O)c1ccc(NC(=O)C2CC(=O)N(c3ccc(C)cc3)C2)cc1 (stereo not drawn),i,0.05
COCCN(Cc1nc(-c2ccc(-c3ccccc3)cc2)oc1C)C(C)C,i,/
CS(=O)(=O)N(CC(=O)Nc1cccc([N+](=O)[O-])c1)c1ccccc1,i,1.12
Cc1cc(C)c(NC(=O)COC(=O)Cc2cccs2)c(C)c1,i,0.04
CS(=O)(=O)NNC(=O)Cn1nnc(-c2ccc(OCc3ccccc3Cl)cc2)n1,i,/
CCOC(=O)/C(=C\c1ccccc1)C(=O)c1cc(C(C)=O)c(Nc2ccccc2)s1,-8.12*,-8.12
COc1ccc(-c2cc3nc(C)cc(N4CC(C)CC(C)C4)n3n2)cc1 (stereo not drawn),-6.05*,-6.05
C/C(CC(=O)Nc1ccc(N(C)C)cc1)=N\NC(=O)c1ccc([N+](=O)[O-])cc1,i,/
COc1ccc(-c2cnnn2-c2ccc([N+](=O)[O-])cc2)cc1,i,/
CCCCNC(=O)c1oc2ccc(S(=O)(=O)N3CCCC3)cc2c1C,i,0.78
Cc1nccn1C(c1ccccc1)c1ccccc1,i,1.41
Cc1ccc(C(=O)N2c3ccc(F)cc3CCC2C)o1 (stereo not drawn),i,/
Cc1c(Cc2ccccc2)c(=O)oc2c(CN(C)C)c(O)c(Cl)cc12,i,0.93
Cc1c(CC(=O)N2CCC(C(N)=O)CC2)c(=O)oc2cc3c(cc12)CCC1(CCCCC1)O3,i,1.43
CC(C)(C)OC(=O)N1CC=C2C(C#N)=C(N)C(C#N)(C#N)C(c3cccs3)C2C1 (stereo not drawn),-6.19*,-6.19
Cn1nc(C(=O)Nc2ccccc2N2CCCC2)c2ccccc2c1=O,-5.64*,-5.64
O=C(CS(=O)(=O)Cc1ccccc1)NCCc1ccc(F)cc1,i,0.84
COc1cccc(-n2c(CN3CCN(c4ccc(C)cc4)C(C)C3)nc3ccc([N+](=O)[O-])cc3c2=O)c1 (stereo not drawn),i,/
SMILES,KCNQ2 inh,KCNQ2 enhance
O=C(CSc1ncnc2scc(-c3ccccc3)c12)N1CCN(c2ccccc2F)CC1,-6.19*,-6.19
Cc1ccc(NC(=S)/C(=C(\[O-])c2ccc(Cl)s2)[n+]2cccc(CO)c2)cc1C,-7.76*,-7.76
Cc1ccc(NC(=O)CCCn2c(=S)[nH]c3ccsc3c2=O)cc1C,i,/
O=C(CSc1nc(C2CC2)nc2ccccc12)N1c2ccccc2Sc2ccccc21,-6.1*,-6.1
COc1ccc(OC)c(NC(=O)CSc2nnc(-c3cnccn3)n2C)c1,i,1.46
CSCC[C@H](NC(=O)CC(C)(C)C)c1nc2ccccc2[nH]1,i,/
CCN(C(=O)/C=C/c1ccccc1)C1CCCCC1,-5.8*,-5.8
Cc1c(CCOC(=O)C2C3CC4CC(C3)CC2C4)sc[n+]1CC(=O)c1ccc(Br)cc1 (stereo not drawn),-7.19*,-7.19
CCCCNc1c(-c2cccc(-c3ccc(OC)cc3)c2)nc2ccc(C)cn12,-6.06*,-6.06
CS(=O)(=O)N(CC(=O)N1CCCCCC1)c1cc(Cl)ccc1Cl,i,0.01
CC(C)c1ccc(NC(=O)[C@H](Cc2c[nH]c3ccccc23)NC(=O)[C@@H]2Cc3ccccc3CN2)cc1,-8.23*,-8.23
CC1(C)CC(=O)C(C(C2=C(O)CC(C)(C)CC2=O)c2cccs2)C(=O)C1 (stereo not drawn),i,6.17*
Cn1ncc(Cl)c1C(=O)N/N=C/c1ccccn1,i,/
O=C(CCC(=O)Nc1nnc(C2CCCCC2)s1)NCc1ccc(F)cc1,i,0.1
COc1ccc(CCC(=O)Nc2ccc(Cn3ccnc3)cc2)cc1,i,/
COc1cc(C(=O)NCC(c2ccco2)N2CCc3ccccc32)cc(OC)c1OC (stereo not drawn),i,/
Cc1ccc(-c2csc3nc[nH]c(=S)c23)cc1,i,13.6*
COc1ccccc1NC(=O)CN1CCN(c2ccccc2)CC1,i,/
CCN(Cc1ccccc1)S(=O)(=O)c1cc(C(=O)NC2CCCCCC2)ccc1OC,-6.78*,-6.78
CC(Oc1ccc(F)cc1)C(=O)Nc1cc(S(=O)(=O)N2CCOCC2)ccc1N1CCCC1 (stereo not drawn),i,0.16
O=C(Nc1cccc([N+](=O)[O-])c1)c1ccc2c(c1)C(=O)N(c1ccccn1)C2=O,i,/
Cc1ccccc1CN(CC(=O)Nc1cccc([N+](=O)[O-])c1)S(=O)(=O)c1ccc(Cl)cc1,-6.64*,-6.64
COc1ccccc1N1CCN(C(=O)CSc2ncnc3scc(-c4ccccc4)c23)CC1,i,/
Cc1ccc(CC(=O)NCCC(=O)O)cc1,i,1.02
Cc1ccc2c(c1)C1CN(C)CCC1N2CC(=O)N(C)c1ccccc1 (stereo not drawn),i,5.57*
SMILES,KCNQ2 inh,KCNQ2 enhance
COc1ccc(CN(C)CC2CCCN(CCc3ccc(F)cc3)C2)c(OC)c1OC (stereo not drawn),i,/
CCc1ccc(OCCCC(=O)NCc2ccco2)cc1,i,0.58
COc1ccc(NC(=O)CSc2nnc(-c3ccoc3C)n2CCc2ccccc2)cc1,i,/
COc1cccc2c1O/C(=N\O)C(C(=O)Nc1ccc(C)cc1)C2 (stereo not drawn),i,/
CCOC(=O)N1CCN(CC(=O)Nc2sc(CC)cc2C(=O)c2ccc(OC)cc2)CC1,-5.93*,-5.93
CCc1nc(SCC(=O)N2CCCC2)c2c(=O)n(C)c(=O)n(C)c2n1,i,0.95
CCOc1ccc2nc(/N=C/c3c(C)[nH]n(-c4ccc(C)cc4)c3=O)sc2c1,i,16.7*
C[C@@H]1CC=C[C@H]2[C@H]1C(=O)N(Cc1ccccc1)[C@H]2c1ccc2ccccc2c1,i,/
C=C(C)c1cccc(C(C)(C)NC(=O)Nc2ccccc2OCC)c1,i,8.73*
CN1CCc2c(sc(NC(=O)c3ccc4ccccc4c3)c2C(N)=O)C1,i,/
Cc1ccc(/C=N/n2c(-c3cccs3)n[nH]c2=S)cc1,i,1.81
CC(=O)NC(CC(=O)NNC(=O)c1cc2ccccc2cc1O)c1ccccc1 (stereo not drawn),i,0.01
Cc1ccc(C)n1-c1sc2c(c1C#N)CCC(C)C2 (stereo not drawn),-7.85*,-7.85
CCCCNC(=O)NS(=O)(=O)c1ccc(NC(=O)C(NC(N)=O)C(C)CC)cc1 (stereo not drawn),i,/
O=C(c1ccc(COc2ccccc2Cl)o1)N1CCN(c2ccccc2)CC1,-6.04*,-6.04
COc1ccc(NS(=O)(=O)c2cn(C)cn2)c(OC)c1,i,/
CCc1nc2ccccc2c(C(=O)OCC(=O)NCc2ccc3c(c2)OCO3)c1C,-5.85*,-5.85
O=C(C[n+]1cc(Br)cc2ccccc21)c1ccc(Br)cc1,-6.1*,-6.1
Cc1ccc(C)c(S(=O)(=O)N2CCN(C(C)C(=O)Nc3ccccc3-c3ccccc3)CC2)c1 (stereo not drawn),-5.83*,-5.83
CCN(CC)S(=O)(=O)c1ccc2[nH]c(=O)c3ccccc3c2c1,i,2.53

# Compound activity as filed in PubChem BioAssay.
